# Assay results: PubChem BioAssay (NCATS)
# Results filed as inconclusive are left out. The source made the active and inactive calls. Unless noted, calls follow the shape of the full dose curve.
# What was measured:
# [1] = qHTS for Inhibitors of the Functional Ribonucleoprotein Complex (vRNP) of Lassa (LASV) Arenavirus: LASV Primary Screen - GLuc reporter signal (AID 1347082; calls by dose curve; tested in HEK293 reporter line; also: nearly all actives have a fitted effect of over 60% in size; also: potency is read from the fitted curve at half-maximal effect; as to activity change, negative = inhibition: % is scaled to controls: 0 for no effect and ±100 for the full control effect)
# [2] = Cytotoxicity counterscreen for inhibitors of SARS-CoV-2 cell entry (AID 1645845); also: nearly all actives have a fitted effect of over 50% in size
# In short: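 Expi293F/hACE2 cells seeded overnight; cpd pin-transferred in DMSO, 1 h preincubation, + media, 48 h 37 C 5% CO2; ATPLite 1step luminescence; normalized to cells and no cells.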
# [3] = Primary qHTS to identify inhibitors of SARS-CoV-2 cell entry (AID 1645846); conditions: activity change, negative = inhibition: at 57.1 µM (top of the series) unless noted; also: nearly all actives have a fitted effect of over 45% in size
# In short: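 Entry measured by luciferase signal 48 h after adding SARS-CoV-2-S pseudotyped MLV particles to HEK293-ACE2 cells preincubated 1 h with compounds. Normalisation: bald particles and spike particles.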
# [4] = Inducers of the Endoplasmic Reticulum Stress Response (ERSR) in human glioma: Validation (AID 504836; active = well fitted curve in the direction sought with a large enough effect; an effect the other way counts as inactive or inconclusive; also: 0% is about no effect)
# In short: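 Stably transfected U87-MG human glioma cells carrying a GRP78-based luminescent sensor were seeded at 1000 cells/well, pin-dosed with compounds and incubated 16 h. Luciferase reagent was then added, and end-point luminescence was read after 10 min at room temperature.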
# [5] = qHTS for Inhibitors of the Functional Ribonucleoprotein Complex (vRNP) of Lassa (LASV) Arenavirus: Viability assay - alamar blue signal for LASV Primary Screen (AID 1347083; calls by dose curve; tested in HEK293 reporter line; also: nearly all actives have a fitted effect of over 80% in size; also: potency is read from the fitted curve at half-maximal effect)
# [6] = molecular target: Alpha-galactosidase (Coffea arabica) (UniProt Q42656); test: Counterscreen for Glucocerebrosidase Inhibitors: qHTS Assay for Coffee Bean alpha-Galactosidase at pH 4.5 (AID 957; active = well fitted curve in the direction sought with a large enough effect; an effect the other way counts as inactive or inconclusive;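 also: plate controls were enzyme alone for no effect and no enzyme for full effect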)
# Chain of Alpha-galactosidase (Coffea arabica) (Q42656 whole entry, looked up): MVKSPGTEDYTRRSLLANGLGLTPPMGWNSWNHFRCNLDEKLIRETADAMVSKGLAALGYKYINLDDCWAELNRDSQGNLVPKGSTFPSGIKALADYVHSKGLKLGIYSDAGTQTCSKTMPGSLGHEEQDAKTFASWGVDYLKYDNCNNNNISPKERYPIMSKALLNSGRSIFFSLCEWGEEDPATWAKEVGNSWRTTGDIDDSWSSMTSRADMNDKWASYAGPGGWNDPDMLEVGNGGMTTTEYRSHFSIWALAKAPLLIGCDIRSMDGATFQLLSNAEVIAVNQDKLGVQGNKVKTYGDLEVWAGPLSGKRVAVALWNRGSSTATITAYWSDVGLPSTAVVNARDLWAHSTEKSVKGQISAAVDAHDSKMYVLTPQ
# In short: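 Green coffee bean enzyme (2 nM final) was incubated with compounds (0.7 nM to 77 uM) and 4-methylumbelliferyl alpha-D-galactopyranoside (80 uM final) in 50 mM citric acid, 0.005% Tween-20, pH 4.5, 20 min at room temperature; AC50 from Hill fits.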
# [7] = molecular target: Alpha-galactosidase (Coffea arabica) (UniProt Q42656); test: Counterscreen for Glucocerebrosidase Inhibitors: qHTS Assay for Coffee Bean alpha-Galactosidase at pH 5.9 (AID 998; active = well fitted curve in the direction sought with a large enough effect; an effect the other way counts as inactive or inconclusive;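 also: plate controls were uninhibited enzyme for no effect and no-enzyme basal signal for full effect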)
# In short: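 Green coffee bean enzyme (2 nM final) was incubated with compounds (0.7 nM–77 uM) and 4-methylumbelliferyl alpha-D-galactopyranoside (80 uM) in citrate buffer pH 5.9, 20 min at room temperature. High-pH stop; fluorescence 365/440 nm; AC50 from Hill fits.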
# [8] = Validation screen for inhibitors of Lassa infection (AID 463096); also: potency is read from the fitted curve at half-maximal effect
# [9] = qHTS for Inhibitors of the Functional Ribonucleoprotein Complex (vRNP) of Lymphocytic Choriomeningitis Arenaviruses (LCMV): Viability assay - alamar blue signal for LCMV Primary Screen (AID 1347085; calls by dose curve; tested in HEK293 reporter line; also: nearly all actives have a fitted effect of over 80% in size; also: potency is read from the fitted curve at half-maximal effect)
# [10] = molecular target: Nucleoprotein (Lymphocytic choriomeningitis virus (strain Armstrong)) (UniProt P09992); test: qHTS for Inhibitors of the Functional Ribonucleoprotein Complex (vRNP) of Lymphocytic Choriomeningitis Arenaviruses (LCMV): LCMV Primary Screen - GLuc reporter signal (AID 1347086); also: nearly all actives have a fitted effect of over 70% in size; also: potency is read from the fitted curve at half-maximal effect; as to activity change, negative = inhibition: % is scaled to controls: 0 for no effect and ±100 for the full control effect
# Chain of Nucleoprotein (Lymphocytic choriomeningitis virus (strain Armstrong)) (P09992 whole entry, looked up): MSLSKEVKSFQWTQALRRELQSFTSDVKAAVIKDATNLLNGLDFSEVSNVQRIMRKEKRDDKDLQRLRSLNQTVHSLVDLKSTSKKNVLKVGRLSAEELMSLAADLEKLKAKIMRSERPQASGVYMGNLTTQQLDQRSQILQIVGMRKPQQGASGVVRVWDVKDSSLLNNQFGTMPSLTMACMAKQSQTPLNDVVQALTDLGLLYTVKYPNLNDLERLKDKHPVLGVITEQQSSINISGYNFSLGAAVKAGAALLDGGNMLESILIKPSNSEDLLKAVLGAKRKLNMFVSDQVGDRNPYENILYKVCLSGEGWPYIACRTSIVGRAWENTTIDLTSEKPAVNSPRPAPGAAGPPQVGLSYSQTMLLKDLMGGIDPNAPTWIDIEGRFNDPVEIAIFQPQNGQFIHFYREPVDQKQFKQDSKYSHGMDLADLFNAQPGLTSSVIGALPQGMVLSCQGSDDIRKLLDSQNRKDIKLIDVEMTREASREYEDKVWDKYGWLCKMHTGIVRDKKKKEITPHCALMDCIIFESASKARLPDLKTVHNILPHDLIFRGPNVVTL
# [11] = molecular target: Cytochrome P450 3A4 (Homo sapiens) (UniProt P08684); test: qHTS Assay for Inhibitors and Substrates of Cytochrome P450 3A4 (AID 884; active = well fitted curve in the direction sought with a large enough effect; an effect the other way counts as inactive or inconclusive; also: potency is read from the fitted curve at half-maximal effect; nearly all actives have a fitted effect of over 50% in size)
# Chain of Cytochrome P450 3A4 (Homo sapiens) (P08684 whole entry, looked up): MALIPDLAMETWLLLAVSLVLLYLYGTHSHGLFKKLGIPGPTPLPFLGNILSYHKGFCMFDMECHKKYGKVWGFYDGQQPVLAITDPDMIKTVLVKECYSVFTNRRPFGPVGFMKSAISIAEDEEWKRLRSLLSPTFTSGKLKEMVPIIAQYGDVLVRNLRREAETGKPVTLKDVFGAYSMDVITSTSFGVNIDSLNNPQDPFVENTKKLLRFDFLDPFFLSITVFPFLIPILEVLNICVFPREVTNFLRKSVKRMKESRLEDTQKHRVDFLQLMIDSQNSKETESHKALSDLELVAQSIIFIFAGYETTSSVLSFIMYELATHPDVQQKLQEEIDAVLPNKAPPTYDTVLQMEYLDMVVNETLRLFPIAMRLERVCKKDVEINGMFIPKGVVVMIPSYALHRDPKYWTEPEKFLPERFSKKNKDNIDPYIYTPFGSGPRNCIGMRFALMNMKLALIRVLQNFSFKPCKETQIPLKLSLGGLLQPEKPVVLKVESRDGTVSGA
# In short: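 20 nM human CYP3A4 with 25 uM Luciferin-PPXE (at KM) in 200 mM KPO4, preincubated 10 min with compound; NADPH regeneration started a 60 min RT reaction. Luciferin detected by luminescence, normalized to 57 uM ketoconazole as full inhibition.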
# [12] = molecular target: Cytochrome P450 3A4 (Homo sapiens) (UniProt P08684); test: qHTS Assay for Activators of Cytochrome P450 3A4 (AID 885; active = well fitted curve in the direction sought with a large enough effect; an effect the other way counts as inactive or inconclusive; also: nearly all actives have a fitted effect of over 65% in size)
# In short: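 Quantitative HTS format: compounds preincubated with 20nM human CYP3A4 and Luciferin-PPXE substrate at KM, reaction started by NADPH regeneration, stopped after 60 min, luciferase luminescence read 20 min later.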
# [13] = Confirmation and Secondary Assay for Modulators of Hemoglobin Beta Chain Splicing at IVS2 654 locus (AID 910; active = well fitted curve in the direction sought with a large enough effect; an effect the other way counts as inactive or inconclusive;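 also: per-well total GFP intensity by laser scanning cytometry after 2-day treatment; potency is read from the fitted curve at half-maximal effect; potency of activators that raise GFP signal by restoring correct splicing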)
# In short: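 HeLa cells stably carrying EGFP interrupted by mutant beta-globin IVS2-654 intron (CMV-driven) were treated with compound for 2 days at 37C; corrected splicing was scored as total peak GFP intensity per well (488 nm excitation, 500-520 nm emission).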
# [14] = Confirmatory qHTS to identify inhibitors of SARS-CoV-2 cell entry (AID 1645844); also: potency is read from the fitted curve at half-maximal effect; nearly all actives have a fitted effect of over 45% in size
# In short: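 HEK293-ACE2 cells (Expi293F stably expressing human ACE2) were pretreated with compounds for 1 hr at 37C, then infected with MLV-based particles carrying Wuhan-Hu-1 spike (C-terminal 19-aa truncation). Luciferase luminescence read after 48 hr; normalized to spike PP (100%) and bald PP (0%).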
# [15] = VSVG counterscreen qHTS to identify inhibitors of SARS-CoV-2 cell entry (AID 1645847); also: potency is read from the fitted curve at half-maximal effect; nearly all actives have a fitted effect of over 65% in size
# In short: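 Luminescence read after 48 h infection at 37 C with VSV-G-pseudotyped MLV particles, following 1 h compound exposure of Expi293F cells stably expressing human ACE2; scaled between bald particle and VSV-G particle wells.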
smiles,measurement,setting,value
C[C@]12CC[C@H](O)CC1=CCC1C2CC[C@]2(C)C(n3cnc4ccccc43)=CCC12 (some centres not stated),Potency,[1],inactive
same,Potency,[2],inactive
same,Potency,[3],inactive
Oc1ccc2ccccc2c1SSc1c(O)ccc2ccccc12,outcome,[4],inactive
same,Potency,[1],inactive
same,Potency,[2],inactive
CC(=O)OC1C(O)C(C)OC(OC2C(OC(=O)C3CCC4C(C3)OC3(CC(OC(=O)/C=C/c5ccccc5)C(C)CO3)C43CO3)OC(C)C(O)C2OC(C)=O)C1O (configuration not stated),Potency,[5],178 nM (active)
Cc1cc(Nc2ncnc3ccc(-c4ccc(CNCCS(C)(=O)=O)o4)cc23)ccc1Oc1ccn2ncnc2c1,Potency,[1],15300 nM (active)
same,Potency,[2],inactive
same,Potency,[3],inactive
COc1ccc(-n2c(C)c([N+](=O)[O-])c3ccc(O)cc32)cc1,Potency,[1],inactive
same,"activity change, negative = inhibition",[3],-4.69%
CCOC(=O)N1c2ccc(C(F)(F)F)cc2[C@@H](N(Cc2cc(C(F)(F)F)cc(C(F)(F)F)c2)C(=O)OC)C[C@H]1CC,Potency,[1],inactive
same,Potency,[2],inactive
same,Potency,[3],inactive
Oc1ccc(C2=Cc3ccc(O)cc3OC2)cc1,Potency,[5],24300 nM (active)
COc1ccc(NC(=O)c2ccc(-c3ccc(-c4noc(C)n4)cc3C)cc2)cc1N1CCN(C)CC1,outcome,[6],inactive
same,outcome,[7],inactive
same,Potency,[8],7940 nM (active)
same,outcome,[4],inactive
same,Potency,[1],inactive
COc1ccc2c(c1OC)C(=O)OC2[C@H]1c2c(cc3c(c2OC)OCO3)CCN1C (some centres not stated),outcome,[6],inactive
same,outcome,[7],inactive
same,Potency,[5],1530 nM (active)
same,Potency,[9],1530 nM (active)
same,Potency,[10],1370 nM (active)
same,Potency,[2],inactive
C#C[C@]1(O)CC[C@@H]2[C@@H]3CCc4cc(O)ccc4[C@H]3CC[C@@]21C,Potency,[5],6850 nM (active)
same,Potency,[9],3060 nM (active)
same,Potency,[10],2170 nM (active)
COc1cc(-c2nn(C3CCC(N4CCN(C(C)=O)CC4)CC3)c3ncnc(N)c23)ccc1NC(=O)c1cc2ccccc2n1C (configuration not stated),Potency,[5],863 nM (active)
same,Potency,[9],968 nM (active)
same,Potency,[10],685 nM (active)
C[C@@H]1[C@H](O)[C@@H](C)C=CC=CC=CC=CC=CC=CC=C[C@H](O[C@@H]2O[C@H](C)[C@H](O)[C@H](N)[C@@H]2O)C[C@@H]2O[C@](O)(C[C@@H](O)C[C@@H](O)[C@H](O)CC[C@@H](O)C[C@@H](O)CC(=O)O[C@H]1C)C[C@H](O)[C@@H]2C(=O)O,Potency,[5],10900 nM (active)
same,Potency,[9],8630 nM (active)
same,Potency,[10],4850 nM (active)
COc1cc(OC)c(C=CS(=O)(=O)Cc2ccc(OC)c(NCC(=O)O)c2)c(OC)c1,Potency,[5],217 nM (active)
same,Potency,[9],273 nM (active)
same,Potency,[10],611 nM (active)
C#C[C@]1(O)CC[C@H]2[C@H]3CCc4cc(OC)ccc4[C@H]3CC[C@@]21C,Potency,[5],13700 nM (active)
same,Potency,[9],24300 nM (active)
same,Potency,[10],27300 nM (active)
CC[C@@]1(O)C(=O)OCc2c1cc1n(c2=O)Cc2cc3cc(O)ccc3nc2-1,Potency,[11],12600 nM (active)
same,Potency,[12],inactive
same,Potency,[13],12600 nM (active)
same,Potency,[5],685 nM (active)
same,Potency,[9],968 nM (active)
same,Potency,[10],1370 nM (active)
same,"activity change, negative = inhibition",[3],-96.4%
CCC[C@H](Nc1nc(-c2ccc(NC(=O)NCC)c(OC)c2)ncc1C)c1cccnc1,Potency,[5],38.5 nM (active)
same,Potency,[9],48.5 nM (active)
same,Potency,[10],109 nM (active)
same,"activity change, negative = inhibition",[3],-93.9%
O=C(C=CC#Cc1cccc(NS(=O)(=O)c2ccccc2)c1)NO,Potency,[5],13700 nM (active)
same,Potency,[9],6850 nM (active)
same,Potency,[10],12200 nM (active)
N#CC(=C(\N)Sc1ccccc1N)/C(C#N)=C(/N)Sc1ccccc1N,Potency,[8],794 nM (active)
same,outcome,[4],inactive
same,Potency,[5],inactive
same,Potency,[9],inactive
same,Potency,[10],inactive
COc1cc2cc(c1Cl)N(C)C(=O)CC(OC(=O)C(C)N(C)C(C)=O)C1(C)OC1C(C)C1CC(O)(NC(=O)O1)C(OC)C=CC=C(C)C2 (configuration not stated),Potency,[5],inactive
same,Potency,[9],inactive
same,Potency,[10],inactive
CNC(=O)CN1CCC(Oc2cc3c(Nc4cccc(Cl)c4F)ncnc3cc2OC)CC1,Potency,[5],76.9 nM (active)
same,Potency,[9],30.6 nM (active)
same,Potency,[10],38.5 nM (active)
same,Potency,[2],inactive
NCC(=O)Nc1ccc(-n2nc(C(F)(F)F)cc2-c2ccc3c(ccc4ccccc43)c2)cc1,Potency,[5],19300 nM (active)
same,Potency,[9],10900 nM (active)
same,Potency,[10],1720 nM (active)
same,Potency,[14],15200 nM (active)
same,Potency,[15],6070 nM (active)
CC(=O)ON=C1C(c2c(O)[nH]c3cc(Br)ccc23)=Nc2ccccc21,Potency,[5],1930 nM (active)
same,Potency,[9],inactive
same,Potency,[10],inactive
C=CC(=O)Nc1ccc2ncnc(Nc3ccc(OCc4cccc(F)c4)c(Cl)c3)c2c1,Potency,[5],968 nM (active)
same,Potency,[9],385 nM (active)
same,Potency,[10],432 nM (active)
CO[C@H]1C[C@@H]2CC[C@@H](C)[C@@](O)(O2)C(=O)C(=O)N2CCCC[C@@H]2C(=O)O[C@H]([C@H](C)C[C@@H]2CC[C@H](OC(=O)C(C)(CO)CO)[C@H](OC)C2)CC(=O)[C@H](C)C=C(C)[C@@H](O)[C@@H](OC)C(=O)[C@H](C)C[C@H](C)C=CC=CC=C1C,Potency,[5],12.2 nM (active)
same,Potency,[9],27.3 nM (active)
same,Potency,[10],15.3 nM (active)
